TRHR agonist: qHTS for Small Molecule Agonists and Allosteric Enhancers of Human TRH Receptor: Primary Screen for Agonists. TRHR cells, calcium flux fluo-8, FDSS agonist mode. activation, % at 2 µM. 360,000 tested, 0.18% active. AID 493084, 2011
Target sequence (P34981 whole entry, looked up): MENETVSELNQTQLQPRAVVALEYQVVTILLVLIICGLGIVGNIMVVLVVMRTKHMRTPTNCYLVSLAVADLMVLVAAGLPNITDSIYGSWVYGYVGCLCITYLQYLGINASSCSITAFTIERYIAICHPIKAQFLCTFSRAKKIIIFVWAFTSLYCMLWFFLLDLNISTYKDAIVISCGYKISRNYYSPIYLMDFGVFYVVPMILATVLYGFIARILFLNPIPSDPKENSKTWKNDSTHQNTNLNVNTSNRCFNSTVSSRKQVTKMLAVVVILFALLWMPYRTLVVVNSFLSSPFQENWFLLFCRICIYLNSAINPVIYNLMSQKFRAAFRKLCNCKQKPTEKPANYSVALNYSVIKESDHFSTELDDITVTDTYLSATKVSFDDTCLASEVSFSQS
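In this calcium-flux screen, cells bearing human TRHR are dye-loaded with fluo-8, baselined for 10 cycles, then exposed to library compounds; positive kinetic calcium responses during the agonist phase mark hits, with TRH as control.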
TRHR PAM: qHTS for Small Molecule Agonists and Allosteric Enhancers of Human TRH Receptor: Primary Screen for Enhancers | Thyrotropin-releasing hormone receptor (Homo sapiens), P34981 | TRHR cells, fluo-8 calcium fluorescence, EC20 TRH enhancement | enhancement, % at 2 µM | 360,000 tested, 0.66% active; in the data active = enhancement above about 30%
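Enhancer read-out: after compound pinning and an initial kinetic agonist-mode read, an EC20 of TRH (10 nM final) was injected and fluo-8 calcium signal (Ex 480/Em 530) followed at 1 s/cycle for 100 cycles in TRHR-expressing cells.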
D1 potentiator: Potentiators of Human D1 Dopamine Receptor: qHTS; D(1A) dopamine receptor (Homo sapiens), P21728; HEK293 TREx D1 cells, calcium flux, dopamine EC20 potentiation; potentiation, % at 10 µM; 360,000 tested, 0.036% active; AID 504651, 2011; in the data active = potentiation above about 30%
D1 antag: Antagonist of Human D 1 Dopamine Receptor: qHTS; 360,000 tested, 3.2% active; D(1A) dopamine receptor (Homo sapiens), P21728; activity change, negative = inhibition, % at 10 µM; HEK293 TREx D1 cells, calcium flux, dopamine EC80; stronger effect = lower value; in the data active = activity change below about -30%
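Allosteric or orthosteric antagonism assessed as attenuation of the calcium response to EC80 dopamine, added 180 s after compound, in induced HEK293 Trex D1 cells loaded with no-wash calcium dye.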
D1 agonist: Allosteric Agonists of the Human D1 Dopamine Receptor: qHTS; 360,000 tested, 1% active; activation, % at 2 µM; AID 504660, 2011; D(1A) dopamine receptor (Homo sapiens), P21728; HEK293 T-REx D1 cells, calcium flux, agonist mode
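Agonism was scored from calcium flux recorded over 180 s (1 read/s) after pintool compound addition, following a 10-cycle baseline. Cells were inducible force-coupled HEK293 TREx D1, plated overnight at 30 C and loaded with no-wash calcium dye.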
Each line names hits and unclear results; the compound was inactive in the other large screens. Only some compounds are listed: those with a hit (about 4.7% of all), similar ones and a draw of the others. Rule as the data show it, unless noted: active = activation above about 30%; inactive = the rest.

N#Cc1c(-n2ncnc2-c2ccccc2C(F)(F)F)sc2c1CCCCC2	none
Cc1ccc(NC(=O)C(Cc2ccccc2)NS(=O)(=O)c2ccc3c(c2)oc(=O)n3C)c(Cl)c1 (stereo unspecified)	none
CC(C)c1ccc(Nc2c([N+](=O)[O-])c(=O)n(C)c3ccccc23)cc1	D1 antag -50
C/C(=N\Nc1cc(C)nc(-c2ccccc2O)n1)c1ccccc1	none
CC(C)Oc1ccc(C(=O)OC(C)C(=O)NC2CCCCC2C)cc1 (stereo unspecified)	D1 antag -48.3
N#CCC(=O)N1CC2(CC(c3cccc(NC(=O)COc4ccc(Cl)cc4)c3)=NO2)C[C@@H]1C(N)=O (stereo partly specified)	D1 antag -41.4
CCOC(=O)/C=C/C(=O)Nc1cccc([N+](=O)[O-])c1	none
CCn1cc(CN2CCC(C(=O)Nc3cccc(-c4cccc(OC)c4)c3)CC2)cn1	none
O=C(O)c1cc(F)c(S(=O)(=O)N2CCN(S(=O)(=O)c3ccc4c(c3)OCCO4)CC2)cc1F	none
Cc1ccc(S(=O)(=O)NCc2nc3cccnc3n2Cc2ccccc2Cl)c(C)c1	none
COc1ccc(-c2cn3nc(N4CCCC(C(=O)Nc5ccccc5F)C4)sc3n2)cc1 (stereo unspecified)	none
O=C1C2C3C=CC(C3)C2C(=O)N1c1ccc(Cc2ccncc2)cc1 (stereo unspecified)	none
COc1cccc(CNC(=O)C2CCN(S(=O)(=O)c3ccc(-n4cnnn4)cc3)CC2)c1	none
O=C(CCCn1c(=O)c2cccn2c2cccnc21)Nc1ccccc1Br	none
COc1ccc(OCCSc2ncccn2)cc1	TRHR PAM 31
Cc1cc(C)c2sc(N3CCN(C(=O)C4CC4)CC3)nc2c1	none (no result: D1 antag)
COc1cc(-c2nnc(-c3cccnc3)o2)cc(OC)c1OC	D1 antag -88.2
CCn1ncc(/C=N/NC(=O)c2ccc3c(c2)OCO3)c1C	D1 antag -74
Cc1cnc(NC(=O)c2cc3ccccc3o2)s1	none
Brc1ccc(-c2csc(/N=C/N3CCOCC3)n2)cc1	D1 antag -33.4
COC(=O)c1ccc(-c2noc(CN(C)Cc3ccncc3C)n2)cc1	D1 antag -41
COc1ccccc1OCC(=O)N(Cc1cccs1)C1CCS(=O)(=O)C1 (stereo unspecified)	D1 antag -42
Cc1ccc(-n2nc(CO)c(C(=O)NCc3ccccn3)n2)cc1C	none
O=C1CCN(CCc2ccccc2)CCN1CCSc1ccc(Br)cc1	none
CCOc1ccc(OCc2cccc(C(=O)Nc3ccc(CN4CCCCC4)cc3)c2)cc1	D1 antag -30.5, D1 agonist 37.6
CCCCc1ccc(N/C(N)=N/c2nc(C)cc(C)n2)cc1	D1 agonist 64
CCOc1ccc(NC(=O)N2CC=C(c3c[nH]c4ccccc34)CC2)cc1	D1 antag -35
O=C(CSc1n[nH]c(-c2ccc(F)cc2)n1)NCc1ccccc1Cl	none
O=C(O)Cn1cc(/C=C2/NC(=O)N(c3ccc(Cl)cc3)C2=O)c2ccccc21	none
CC(=O)c1ccc(N2CCN(C(=O)c3n[nH]c4ccccc34)CC2)cc1	D1 antag -33.1
NC(=O)c1ccccc1NC(=S)NC(=O)CCc1ccccc1	D1 antag -74
Cc1c2c(nc3ccccc13)OCC2	none
CC(=O)N1CCc2c(sc3c2c(=O)n(-c2ccc(C)cc2)c(=O)n3CC(=O)Nc2ccccc2)C1	none
c1cncc(-c2cn(C[C@H]3CC[C@@H]([C@@H]4CC[C@H](Cn5cc(-c6cccnc6)nn5)O4)O3)nn2)c1	none
CC(Oc1ccc(C(C)(C)C)cc1)c1ccnc2nc(/N=C/N(C)C)nn12 (stereo unspecified)	D1 agonist 46.4
O=C1CC(N2CCN(c3cccc(C(F)(F)F)c3)CC2)C(=O)N1c1ccccc1 (stereo unspecified)	D1 agonist 53.4
COc1ccccc1N1CCN(C(=O)CCc2c[nH]c3ccccc23)CC1	D1 antag -38
CCc1nc(=O)c(-c2ccccc2)c(C)n1-c1ccccc1	TRHR PAM 37
COc1cccc(N2CCN(c3ncnc4c3c(-c3ccccc3)cn4-c3ccc(F)cc3)CC2)c1	none
